The structures appear in SMILES notation. Hit rate of the full screen: of about 39,000 compounds, about 3,300 (8.5%) were called active. The sample holds actives, similar compounds and a random draw of the others, so the mix is not that of the screen.

In this experiment the test system is HepG2. In words: cytotoxicity call (relative viability < 0.9). The conditions noted are these: 10 µM.
In the case of `CCc1c(c/2[nH]c1/C=C/1\N=C(/C(=C/3\N=C(/C=C/4\N/C(=C2)C(=C4C)C=C)[C@@H](C)[C@@H]3CCC(=O)O)CC(=O)N[C@@H](CC(=O)O)C(=O)O)C(=C1C)C(=O)O)C`, the cytotoxicity call is “inactive”.
To `O=C(C[C@@H]1C[C@@H]2c3cc(NC(=O)NC4CCCC4)ccc3O[C@@H]2[C@H](CO)O1)NCc1ccc(-c2ccccc2)cc1` belongs “inactive”.
As for `Cc1ccc(S(=O)(=O)Nc2ccc3c(c2)CC(=O)N([C@@H](C)CO)C[C@@H](C)[C@@H](CN(C)Cc2ccncc2)O3)cc1`, the cytotoxicity call is “inactive”.
As to `CCCCOc1cc(C(=O)NCCN(CC)CC)c2ccccc2n1.Cl`, the cytotoxicity call was “inactive”.
Turning to `O=C(C=Cc1ccc(O)cc1)c1ccccc1`, the cytotoxicity call was “active”.
With `C[C@H]1CN([C@@H](C)CO)C(=O)c2cc(NC(=O)c3ccncc3)ccc2O[C@H]1CN(C)Cc1ccc(-c2ccccc2)cc1`, the cytotoxicity call was “inactive”.
Next, `COCCNC(=O)C[C@@H]1CC[C@H]2[C@@H](COC[C@H](O)CN2C(=O)Nc2ccc3c(c2)OCO3)O1`: “inactive”; `CC(C)NCC(O)COc1ccc(CC(N)=O)cc1` (stereo not drawn): “inactive”.
For `C[C@@H]1CN([C@@H](C)CO)C(=O)Cc2cc(NC(=O)Nc3ccc(C(F)(F)F)cc3)ccc2O[C@@H]1CN(C)Cc1ccc(-c2ccccc2)cc1`, the cytotoxicity call was “active”.
To `COCC(=O)Nc1ccc2c(c1)OC[C@H](C)N(Cc1ccccc1OC)C[C@H](C)[C@@H](OC)CN(C)C2=O` belongs “inactive”.
Regarding `C[C@@H]1CN([C@@H](C)CO)C(=O)c2c(c3ccccc3n2C)-c2ccccc2CO[C@@H]1CN(C)C(=O)N[C@H](C)c1ccccc1`, the cytotoxicity call was “inactive”.
Next, `CC(C)[C@@H](CC[C@@H](C)[C@H]1CC[C@H]2[C@@H]3[C@H](O)C[C@H]4C[C@@H](NCCCNCCCCNCCCN)CC[C@]4(C)[C@H]3CC[C@]12C)OS(=O)(=O)O`: “active”.
As to `Cc1noc(C)c1NC(=O)Nc1ccc2c(c1)C(=O)N([C@@H](C)CO)C[C@@H](C)[C@@H](CN(C)C(=O)Nc1ccc(C(F)(F)F)cc1)OCCCC[C@@H](C)O2`, the cytotoxicity call is “inactive”.
On to `COc1ccc(S(=O)(=O)Nc2cccc3c2O[C@@H](CN(C)S(=O)(=O)c2cn(C)cn2)[C@H](C)CN([C@@H](C)CO)C3=O)cc1`, for which the cytotoxicity call is “inactive”.
As to `COc1ccc(NC(=O)Nc2ccc3c(c2)CC(=O)N([C@@H](C)CO)C[C@@H](C)[C@@H](CN(C)Cc2ccc(C(F)(F)F)cc2)O3)cc1`, the cytotoxicity call was “active”.
As to `O=C(C[C@H]1C[C@@H]2c3cc(NC(=O)c4ccc5c(c4)OCO5)ccc3O[C@@H]2[C@H](CO)O1)NCc1cccnc1`, the cytotoxicity call was “inactive”.
With `C[C@H](CO)N1C[C@H](C)[C@H](CN(C)S(=O)(=O)c2cn(C)cn2)Oc2ncc(-c3cccc(F)c3)cc2C1=O`, the cytotoxicity call was “inactive”.
In the case of `O=C(CCc1cn(-c2ccc(C[C@H]3C(=O)O[C@@H](Cc4ccccc4)[C@H]4[C@@H]5C=CCCC=C5CN43)cc2)nn1)NO`, the cytotoxicity call is “inactive”.
`C[C@H](O)C#Cc1ccc2c(c1)O[C@@H](CN(C)C(=O)c1ccncc1)[C@@H](C)CN([C@@H](C)CO)S2(=O)=O`: the cytotoxicity call is “inactive”.
For the compound `C[C@@H]1CN([C@@H](C)CO)C(=O)c2cc(C#CCN(C)C)cnc2O[C@@H]1CN(C)C(=O)CN1CCOCC1`, the cytotoxicity call was “inactive”.
Regarding `O=C1CN(N=Cc2ccc(-c3ccc([N+](=O)[O-])cc3)o2)C(=O)[N-]1.[Na+]`, the cytotoxicity call was “inactive”.
To `C[C@@H]1CN([C@H](C)CO)C(=O)c2c(c3ccccc3n2C)-c2ccccc2CO[C@H]1CN(C)C(=O)Nc1ccc(-c2ccccc2)cc1` belongs “active”; to `C[C@@H]1CCCCO[C@@H](CN(C)S(=O)(=O)c2ccccc2)[C@@H](C)CN([C@@H](C)CO)C(=O)c2cc(NC(=O)Nc3ccc(C(F)(F)F)cc3)ccc2O1`, “inactive”; to `C[C@@H]1CN([C@H](C)CO)C(=O)c2cc(NC(=O)Nc3cccc4ccccc34)ccc2O[C@H]1CN(C)Cc1ccc(-c2ccccc2)cc1`, “active”.
Consider `CO[C@H]1CN(C)C(=O)c2cc(NS(=O)(=O)c3cn(C)cn3)ccc2OC[C@H](C)N(CC2CC2)C[C@H]1C`, for which the cytotoxicity call was “inactive”.
On to `Cc1noc(C)c1NC(=O)Nc1cccc2c1O[C@@H](CN(C)S(=O)(=O)c1ccccc1)[C@@H](C)CN([C@@H](C)CO)C2=O`, for which the cytotoxicity call is “inactive”.
As for `C[C@@H]1CN([C@@H](C)CO)C(=O)Cc2cc(NC(=O)Nc3ccc(C(F)(F)F)cc3)ccc2O[C@@H]1CN(C)S(C)(=O)=O`, the cytotoxicity call was “inactive”.
For the compound `CC(C)NC(=O)N(C)C[C@H]1Oc2ccc(NC(=O)Cc3ccccc3)cc2CC(=O)N([C@H](C)CO)C[C@H]1C`, the cytotoxicity call was “inactive”.
Take `C[C@H](CO)N1C[C@H](C)[C@@H](CN(C)Cc2ccc(-c3ccccc3)cc2)Oc2ccc(NC(=O)Cc3cn(C)c4ccccc34)cc2C1=O`: the cytotoxicity call is “inactive”.
Take `CC(=O)N1[C@H](CO)[C@@H](c2ccccc2)[C@H]1CNC(=O)CN1CCOCC1`: the cytotoxicity call was “inactive”.
To `CC(=O)OC(C)C[N+](C)(C)C.[Cl-]` (stereo not drawn) belongs “active”.
Regarding `Cc1noc(C)c1S(=O)(=O)Nc1ccc2c(c1)C(=O)N([C@H](C)CO)C[C@@H](C)[C@@H](CN(C)Cc1ccccc1)O2`, the cytotoxicity call was “inactive”.
Next, `C[C@@H]1CN([C@H](C)CO)C(=O)c2cc(NC(=O)Nc3ccc(C(F)(F)F)cc3)ccc2O[C@H]1CN(C)C(=O)Nc1ccc(F)cc1`: “inactive”; `CC[C@H]1OC(=O)C[C@@H](O)[C@H](C)[C@@H](O[C@@H]2O[C@H](C)[C@@H](O)[C@H](N(C)C)[C@H]2O)[C@@H](CCN2C[C@H](C)C[C@H](C)C2)C[C@@H](C)C(=O)/C=C/C(C)=C/[C@@H]1CO[C@@H]1O[C@H](C)[C@@H](O)[C@@H](OC)[C@H]1OC`: “inactive”.
Next, `C[C@@H]1CCCCO[C@@H](CN(C)Cc2ccc(C(F)(F)F)cc2)[C@H](C)CN([C@@H](C)CO)C(=O)c2cc(NC(=O)Nc3ccccc3)ccc2O1`: “inactive”.
On to `Cc1noc(C)c1S(=O)(=O)N(C)C[C@@H]1Oc2ccc(NC(=O)NC3CCCCC3)cc2CC(=O)N([C@@H](C)CO)C[C@H]1C`, for which the cytotoxicity call is “inactive”.
With `COc1ccccc1-c1ccc2c(c1)O[C@H](CN(C)CC1CCOCC1)[C@@H](C)CN([C@H](C)CO)S2(=O)=O`, the cytotoxicity call is “inactive”.
Take `COc1ccc(NC(=O)Nc2ccc3c(c2)C(=O)N([C@@H](C)CO)C[C@@H](C)[C@@H](CN(C)S(=O)(=O)c2ccc(OC)cc2)OCCCC[C@@H](C)O3)cc1`: the cytotoxicity call is “inactive”.
As to `Cc1noc(C)c1S(=O)(=O)Nc1ccc2c(c1)C(=O)N([C@H](C)CO)C[C@H](C)[C@H](CN(C)CC1CC1)O2`, the cytotoxicity call was “inactive”.
As to `O=C(NCC(F)(F)F)[C@@H]1c2ccccc2C(=O)N(Cc2cc(C(F)(F)F)cc(C(F)(F)F)c2)[C@H]1c1ccc(CO)cc1`, the cytotoxicity call was “inactive”.
To `C[C@@H]1CN([C@H](C)CO)S(=O)(=O)c2ccc(-c3ccncc3)cc2O[C@H]1CN(C)S(=O)(=O)c1ccccc1F` belongs “inactive”.
Next, `C[C@@H]1CN([C@@H](C)CO)C(=O)c2cc(NC(=O)NC3CCCCC3)ccc2O[C@@H](C)CCCCO[C@@H]1CN(C)Cc1ccc2c(c1)OCO2`: “inactive”.

For the origin of these results see the antibiotic and cytotoxicity screens of Wong et al. (2023).
